Measurements taken from PubChem BioAssay (NCATS).
Where “and” joins values, the source holds several entries; their conditions need not be identical. Equal entries are not always repeated. Inconclusive results are not listed. Calls of active or inactive are those of the source. Calls follow the shape of the dose curve; as a rule, active = well fitted curve in the direction sought with a large enough effect; inconclusive = small, poorly fitted or top-dose-only effect, or another doubt; inactive = no such curve, though single readings can be large; an effect the other way counts as inactive or inconclusive.

Tests used:
[1] = target: Cellular tumor antigen p53 (Homo sapiens) (UniProt P04637); test: Primary qHTS for small molecule compounds that upregulate eGFP-tagged delta133p53alpha (in N-terminal) cells. (AID 2060322); conditions: NCI-H358 eGFP-delta133p53alpha fluorescence, 24 h; activation: active compounds read high;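 also: cells pre-induced with doxycycline then dosed without doxycycline; series mostly up to about 56 µM; 0% = DMSO vehicle and 100% = reference activator; nearly all actives have a fitted effect of over 75% in size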
Cellular tumor antigen p53 (Homo sapiens), sequence (P04637 whole entry, looked up): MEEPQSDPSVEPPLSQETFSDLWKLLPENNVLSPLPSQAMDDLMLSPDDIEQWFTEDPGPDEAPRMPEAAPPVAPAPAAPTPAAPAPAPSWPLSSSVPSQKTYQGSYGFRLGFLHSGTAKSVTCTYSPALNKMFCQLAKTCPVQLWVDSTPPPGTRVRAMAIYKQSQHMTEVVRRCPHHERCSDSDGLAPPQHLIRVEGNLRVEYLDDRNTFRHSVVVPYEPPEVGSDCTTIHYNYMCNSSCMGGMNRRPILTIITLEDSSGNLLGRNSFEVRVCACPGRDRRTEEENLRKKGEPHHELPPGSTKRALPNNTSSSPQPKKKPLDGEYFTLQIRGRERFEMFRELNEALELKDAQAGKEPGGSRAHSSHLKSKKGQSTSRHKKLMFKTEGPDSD
Method in brief: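 NCI-H358 cells pre-induced 24 h with 10 ng/ml doxycycline for eGFP-delta133p53alpha, plated dox-free and exposed 24 h at 37C to titrated compounds. Fixed, Hoechst-stained; gated GFP peak intensity by laser scanning cytometry, normalized to DMSO (0%) and 57.5 uM 5-azacytidine (100%).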

[2] = BET inhibitor-based combinations targeting novel dependencies in MECOM-rearranged (r) AML: SET-2 cell line (AID 2202231); conditions: SET-2 AML cells viability, CellTiter-Glo luminescence, 48 h; viability: active compounds read low, concentration not given here; also: nearly all actives have a fitted effect of over 35% in size; also: potency is read from the fitted curve at half-maximal effect;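 as to viability: plate controls were DMSO treated cells for no effect and wells without cells for full effect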
Method in brief: (§1)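 AML cell lines seeded at 500 cells/well, treated with 11-point dose curves for 48 h. Viability by CellTiter-Glo luminescence, normalised to DMSO and empty wells; activity expressed as AUC and per-cell-line Z-transformed AUC.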

[3] = BET inhibitor-based combinations targeting novel dependencies in MECOM-rearranged (r) AML: OCI-AML3 cell line (AID 2202232); conditions: Potency: OCI-AML3 viability; also: nearly all actives have a fitted effect of over 35% in size; also: potency is read from the fitted curve at half-maximal effect
Method in brief: as §1

[4] = BET inhibitor-based combinations targeting novel dependencies in MECOM-rearranged (r) AML: HNT-34 cell line (AID 2202234); also: nearly all actives have a fitted effect of over 35% in size; also: potency is read from the fitted curve at half-maximal effect
Method in brief: (§2)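 Cells at 500/well were exposed for 48 hr to MIPE v5.0 drugs as 11-point dose curves. Viability was read by CellTiter-Glo luminescence and normalized to DMSO and empty-well controls. Activity was expressed as AUC and per-cell-line Z-AUC.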

[5] = BET inhibitor-based combinations targeting novel dependencies in MECOM-rearranged (r) AML: UCSD-AML1 cell line (AID 2202235); also: nearly all actives have a fitted effect of over 40% in size; also: potency is read from the fitted curve at half-maximal effect
Method in brief: as §2

[6] = BET inhibitor-based combinations targeting novel dependencies in MECOM-rearranged (r) AML: AML-191 cell line (AID 2202236; also: nearly all actives have a fitted effect of over 35% in size; also: potency is read from the fitted curve at half-maximal effect)
Method in brief: as §1

[7] = BET inhibitor-based combinations targeting novel dependencies in MECOM-rearranged (r) AML: AML-194 cell line (AID 2202237; also: nearly all actives have a fitted effect of over 40% in size; also: potency is read from the fitted curve at half-maximal effect)
Method in brief: as §1

[8] = BET inhibitor-based combinations targeting novel dependencies in MECOM-rearranged (r) AML: MV-4-11 cell line (AID 2202233); also: potency is read from the fitted curve at half-maximal effect; nearly all actives have a fitted effect of over 45% in size
Method in brief: as §2

C[C@]12C=CC(=O)C=C1CC[C@@H]1[C@@H]2[C@@H](O)C[C@@]2(C)[C@H]1CC[C@]2(O)C(=O)CO
active: Potency [6] 0.372 µM | Potency [7] 1.18 µM
inactive: activation [1] -4.18% | viability [2] 103% | Potency [3] | Potency [4] | Potency [5]

COc1ccc(Nc2nccc(NCCO)n2)cc1
active: Potency [3] 23.5 µM
inactive: activation [1] 25.6% | viability [2] 106% | Potency [4] | Potency [5] | Potency [6] | Potency [7]

COc1cc2nccc(Oc3ccc(NC(=O)Nc4ccc(F)cc4F)c(F)c3)c2cc1OC
active: Potency [8] 0.0934 µM | Potency [4] 1.66 µM | Potency [5] 2.09 µM
inactive: activation [1] 5.39% | viability [2] 108%

Nc1nc(N)nc(-c2cc(Cl)ccc2Cl)n1
inactive: activation [1] 2.82% and 12% | viability [2] 105% | Potency [3] | Potency [4] | Potency [5] | Potency [6] | Potency [7]

CC(C)Cn1cnc2c(N)nc3ccccc3c21
inactive: activation [1] -10% and 13.9% | viability [2] 101% | Potency [3] | Potency [5]

C#CCC(Cc1cnc2nc(N)nc(N)c2n1)c1ccc(C(=O)N[C@@H](CCC(=O)O)C(=O)O)cc1 (some centres undefined)
inactive: activation [1] -21.3%
active: Potency [2] 0.0019 µM | Potency [8] 0.0053 µM

C[C@]1(c2nc3c(C(N)=O)cccc3[nH]2)CCCN1
active: Potency [3] 8.33 µM
inactive: activation [1] 53.7% | viability [2] 113% | Potency [5] | Potency [7]

Cn1cc(-c2ccc3nnc(Sc4ccc5ncccc5c4)n3n2)cn1
inactive: activation [1] -0.663% | viability [2] 107% | Potency [3] | Potency [5] | Potency [6] | Potency [7]
